# These assays gave more results; the selection is not random.
# Target: Huntingtin (Homo sapiens) (UniProt P42858)
# Test: qHTS Assay Multiplex Screening to Identify Dual Action Probes in a Cell Model of Huntington: Cytoprotection (Protease release). [Related pubchem assays: 1482, 1471, 1688 ]; call rule not given here
# Format: functional
# Huntingtin (Homo sapiens), sequence (P42858 whole entry): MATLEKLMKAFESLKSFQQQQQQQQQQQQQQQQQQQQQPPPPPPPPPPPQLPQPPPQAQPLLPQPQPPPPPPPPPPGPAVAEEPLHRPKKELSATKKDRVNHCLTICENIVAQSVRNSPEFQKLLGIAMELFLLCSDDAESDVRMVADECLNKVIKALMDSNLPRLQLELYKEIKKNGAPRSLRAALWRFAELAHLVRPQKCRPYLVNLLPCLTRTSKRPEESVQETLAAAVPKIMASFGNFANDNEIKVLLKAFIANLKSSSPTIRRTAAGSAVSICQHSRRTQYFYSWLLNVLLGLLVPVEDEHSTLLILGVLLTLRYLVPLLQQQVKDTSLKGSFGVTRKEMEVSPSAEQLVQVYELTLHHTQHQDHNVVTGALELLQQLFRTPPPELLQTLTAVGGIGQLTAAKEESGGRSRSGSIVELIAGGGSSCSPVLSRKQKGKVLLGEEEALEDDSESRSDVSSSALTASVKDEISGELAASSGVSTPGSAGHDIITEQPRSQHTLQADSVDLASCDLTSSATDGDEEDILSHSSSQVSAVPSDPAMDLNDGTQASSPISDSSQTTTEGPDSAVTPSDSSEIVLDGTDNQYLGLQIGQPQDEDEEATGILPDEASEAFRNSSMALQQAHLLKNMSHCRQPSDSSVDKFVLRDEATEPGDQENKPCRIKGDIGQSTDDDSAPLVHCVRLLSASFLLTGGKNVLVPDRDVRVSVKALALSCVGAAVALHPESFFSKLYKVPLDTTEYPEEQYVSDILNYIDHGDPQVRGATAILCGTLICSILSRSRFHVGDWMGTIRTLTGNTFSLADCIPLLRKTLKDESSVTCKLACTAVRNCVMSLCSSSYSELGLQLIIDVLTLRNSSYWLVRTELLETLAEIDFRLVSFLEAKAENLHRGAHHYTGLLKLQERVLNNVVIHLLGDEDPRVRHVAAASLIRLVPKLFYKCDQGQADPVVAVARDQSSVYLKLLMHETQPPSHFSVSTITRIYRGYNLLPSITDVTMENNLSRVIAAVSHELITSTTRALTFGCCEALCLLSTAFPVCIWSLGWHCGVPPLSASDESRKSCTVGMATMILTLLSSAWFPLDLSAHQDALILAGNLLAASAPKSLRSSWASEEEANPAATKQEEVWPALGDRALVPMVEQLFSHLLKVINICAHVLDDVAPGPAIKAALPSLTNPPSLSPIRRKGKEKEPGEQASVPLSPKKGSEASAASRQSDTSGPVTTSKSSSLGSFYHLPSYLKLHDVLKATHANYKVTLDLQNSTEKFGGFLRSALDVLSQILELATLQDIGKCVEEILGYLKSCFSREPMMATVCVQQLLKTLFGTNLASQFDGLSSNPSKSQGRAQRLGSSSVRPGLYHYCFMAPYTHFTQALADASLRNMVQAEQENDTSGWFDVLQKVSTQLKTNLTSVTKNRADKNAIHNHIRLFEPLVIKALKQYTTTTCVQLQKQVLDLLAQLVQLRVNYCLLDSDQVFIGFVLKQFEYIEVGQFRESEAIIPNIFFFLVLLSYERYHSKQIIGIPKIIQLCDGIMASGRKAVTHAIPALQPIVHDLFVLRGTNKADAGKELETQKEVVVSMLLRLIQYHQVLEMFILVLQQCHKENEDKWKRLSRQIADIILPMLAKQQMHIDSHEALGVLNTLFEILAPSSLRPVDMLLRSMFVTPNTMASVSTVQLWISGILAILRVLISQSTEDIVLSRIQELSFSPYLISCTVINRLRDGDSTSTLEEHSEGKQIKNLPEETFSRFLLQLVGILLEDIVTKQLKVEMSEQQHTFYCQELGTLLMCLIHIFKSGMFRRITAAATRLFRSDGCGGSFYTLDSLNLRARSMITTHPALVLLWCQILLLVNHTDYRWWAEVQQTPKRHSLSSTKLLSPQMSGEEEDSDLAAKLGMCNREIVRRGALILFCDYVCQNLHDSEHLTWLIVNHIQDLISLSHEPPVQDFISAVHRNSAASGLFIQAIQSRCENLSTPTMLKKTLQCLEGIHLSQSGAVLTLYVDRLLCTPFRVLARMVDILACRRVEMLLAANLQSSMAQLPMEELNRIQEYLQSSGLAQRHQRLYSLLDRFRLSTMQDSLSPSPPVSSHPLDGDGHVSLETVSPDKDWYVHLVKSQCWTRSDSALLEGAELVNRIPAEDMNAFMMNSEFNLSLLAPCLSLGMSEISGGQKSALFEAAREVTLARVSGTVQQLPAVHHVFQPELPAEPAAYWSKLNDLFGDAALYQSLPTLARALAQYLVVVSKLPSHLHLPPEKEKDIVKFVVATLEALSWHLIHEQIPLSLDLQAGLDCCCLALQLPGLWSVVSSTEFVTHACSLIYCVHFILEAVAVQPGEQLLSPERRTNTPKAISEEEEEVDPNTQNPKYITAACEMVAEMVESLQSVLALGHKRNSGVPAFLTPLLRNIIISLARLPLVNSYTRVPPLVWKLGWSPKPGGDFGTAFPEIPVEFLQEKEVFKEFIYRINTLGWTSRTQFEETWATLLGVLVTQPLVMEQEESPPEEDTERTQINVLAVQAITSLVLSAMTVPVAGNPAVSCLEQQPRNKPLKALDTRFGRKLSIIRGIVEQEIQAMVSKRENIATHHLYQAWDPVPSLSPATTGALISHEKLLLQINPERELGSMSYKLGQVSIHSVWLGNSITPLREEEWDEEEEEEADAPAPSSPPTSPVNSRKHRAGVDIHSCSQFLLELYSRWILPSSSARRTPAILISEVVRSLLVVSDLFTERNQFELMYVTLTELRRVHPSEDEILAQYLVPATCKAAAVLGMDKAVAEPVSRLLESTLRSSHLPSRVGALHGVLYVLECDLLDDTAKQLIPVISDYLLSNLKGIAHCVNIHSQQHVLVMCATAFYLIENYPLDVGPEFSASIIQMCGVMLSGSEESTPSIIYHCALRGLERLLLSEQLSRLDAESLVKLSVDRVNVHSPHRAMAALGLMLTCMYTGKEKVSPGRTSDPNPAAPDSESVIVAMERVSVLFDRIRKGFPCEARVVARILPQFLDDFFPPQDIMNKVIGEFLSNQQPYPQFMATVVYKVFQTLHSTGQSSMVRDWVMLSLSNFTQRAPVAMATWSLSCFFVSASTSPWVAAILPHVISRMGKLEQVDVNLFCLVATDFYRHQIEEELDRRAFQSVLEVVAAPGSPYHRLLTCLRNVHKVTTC
compound,measurement,value
COC[C@@H]([C@H](O)[C@H](O)C(=O)NCC[C@H](C)c1nc(/C=C/C[C@@H]2O[C@]3(C[C@@H](O)[C@@H]2C)O[C@H]([C@H](C[C@H](O)[C@H](C)[C@H](O)[C@H](C)/C=C(C)/C(C)=C/C=C/C(C)=C\C#N)OC)[C@H](OP(=O)(O)O)C3(C)C)co1)N(C)C,Potency,1.12 µM (active)

# Reference: ChEMBL document CHEMBL1201862, “PubChem BioAssay data set” (2004)
